Experimental findings from PubChem BioAssay (NCATS) are described below.

Results filed as inconclusive are left out. Unmarked numbers belong to inactive results. Activity calls are given as the source filed them. Calls come from the whole dose curve; as a rule, active = well fitted cell-killing curve with a large enough effect; inconclusive = small, poorly fitted or top-dose-only effect, or effect the other way; inactive = no such curve, though single readings can be large or run the other way.

Test [1] is described as follows: Viability qHTS for spleen associated tyrosine kinase inhibitor (SYKi) naive MV4-11 cells (AID 1963823). Note: nearly all actives have a fitted effect of over 40% in size. Put shortly:
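qHTS, SYK inhibitor-naive MV4-11; 500 cells/well; 72 hr compound exposure, 37 C; CellTiter-Glo added, 10 min RT; luminescence read.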
(In general: In qHTS, concentration-response curves come from the screen itself.)

Test [2] is described as follows: Viability qHTS for spleen associated tyrosine kinase inhibitor (SYKi) drug resistant MV4-11 cells (AID 1963824). Note: nearly all actives have a fitted effect of over 35% in size. The essentials: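 CellTiter-Glo luminescence, read 10 min after reagent addition, reports viability after a 72 hr compound exposure. Cells are an MV4-11 line made resistant to SYK inhibition, seeded at 500 per well onto compound-containing plates.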
Potency is the fitted concentration of half-maximal effect.

In the case of `O=C(O)CC(CCc1ccccc1)OC1OC(CO)C(O)C(O)C1O` (centres undefined), the Potency entry in test [1] and in test [2] was “inactive” each time.

For `CN(CCc1ccc(Nc2ncc(-c3cccnc3)s2)cc1)Cc1ccccc1`, the Potency was 366 nM (active) in test [1] and 651 nM (active) in test [2].

As for `CC(=O)c1cc2c(cc1O)OC(C)(C)C=C2`, the Potency result in test [1] and in test [2] was “inactive” throughout.

On to `CC(=O)NCCNc1cc(Cl)nn2c(-c3cccc(S(=O)(=O)N(C)C)c3)c(C)nc12`, for which the Potency was 1460 nM (active) in test [1] and 1640 nM (active) in test [2].

`COc1ccccc1-c1cc(Nc2cccc(CS(N)(=O)=O)c2)ncn1`: the Potency was 9200 nM (active) in test [1] and 8200 nM (active) in test [2].

Consider `O=C(/C=C/c1ccc2ccccc2n1)c1ccncc1`, for which the Potency was 1460 nM (active) in test [1] and 1640 nM (active) in test [2].

In the case of `C/C=C/C=C/[C@@H]1O[C@](O)([C@H](CC)C(=O)NC/C=C/C=C(\C)[C@@H](OC)[C@@H](C)[C@@H]2O[C@H](/C=C/C=C/C=C(\C)C(=O)c3c(O)ccn(C)c3=O)[C@H](O)[C@@H]2O)[C@H](O)[C@H](O)C1(C)C`, in test [1], the viability (% of control) is 84.2% [at 9.25 µM]. Moreover, the viability, % of control in test [2] was 85.3% [at 9.25 µM].
